This is a sample that favours compounds with a hit; in the whole collection about 3.6% have one here.
Autofluor counter = counter-screen for toxin protease inhibitors: compound fluorescence. AID 624483. compound autofluorescence counterscreen, microsphere flow cytometry; hits give high values. fluorescence intensity (test concentration not listed). actives 3.1% (n = 360,000); in the data active = fluorescence intensity above about 16000; inconclusive = no clear call, values can overlap the other calls
BoNT A protease = BoNT A light chain protease inhibition; multiplex microsphere protease substrate cleavage, flow cytometry; inhibition, % at 10 µM; actives 0.17% (n = 360,000)
BoNT F protease = BoNT F light chain protease inhibition; Multiplex microsphere protease cleavage assay, flow cytometry; actives 0.22% (n = 360,000); inhibition, % at 10 µM; in the data active = inhibition above about 35%, passing the limit was not always enough; inconclusive = no clear call, values can overlap the other calls
Anthrax LF inh2 = anthrax lethal factor protease inhibition; AID 588501; multiplex microsphere protease cleavage assay, LF; P15917; inhibition, % at 10 µM; actives 0.12% (n = 360,000)
MazF activator = activators of E. coli MazEF toxin-antitoxin RNase. P0AE70. FAM/BHQ RNA-DNA oligo cleavage fluorescence, 5 h. activation, % at 20 µM. actives 0.32% (n = 350,000); in the data active = activation above about 50%
A number is an active result; i = inactive; ? = inconclusive; nt = no result shown. Rule as the data show it, unless noted: active = inhibition above about 30%; inconclusive = no clear call, values can overlap the other calls; inactive = below that.

SMILES	Autofluor counter	BoNT A protease	BoNT F protease	Anthrax LF inh2	MazF activator
CC1=C(C(=O)OC(C)C)C(c2cccc(F)c2)n2ncnc2N1 (centres undefined)	i	i	i	i	i
CCN(CC)S(=O)(=O)c1ccc(S(=O)(=O)N(CC(=O)Nc2ccccc2)CC2CCCO2)cc1 (centres undefined)	17027	i	i	i	i
CC(C)CCNC(=O)c1cc2c(=O)[nH]c3ccccc3c2s1	i	i	i	i	i
CN(Cc1ccccc1)Cc1nc2c([nH]1)c(=O)[nH]c(=O)n2C	16968	i	i	i	i
COc1ccccc1CCCNC(=O)C1CCC(=O)N(Cc2ccccc2F)C1 (centres undefined)	i	i	i	i	i
CCc1cc(-c2n[nH]c(=S)n2-c2cccc(C)c2)cs1	18843	i	i	i	i
CN1CCN(C(=O)c2ccc3ccccc3c2)CC1	23924	i	i	i	i
O=C1c2ccccc2NC2(CCCCC2)N1c1ccc(O)cc1	i	i	155.7	53.9	i
O=C(Nc1c(F)cc(F)cc1Br)c1cccnc1	23919	i	i	i	i
O=C(CSc1n[nH]c(-c2cc(Cl)ccc2Cl)n1)NCCN1C(=O)CSC1=O	i	i	i	i	i
O=C(CSc1nccn1Cc1ccco1)Nc1ccccc1	?	i	i	i	i
COc1ccc2oc(=O)c(-c3csc(Nc4cccc(O)c4)n3)cc2c1	i	i	i	i	133
COC(=O)[C@]12CCCCC=C1N(Cc1ccccc1)C(=O)[C@H](CC(=O)NCCc1ccccc1OC)C2	i	i	i	i	nt
O=C(Cc1ccccc1[N+](=O)[O-])NCC(O)c1ccc2c(c1)OCO2 (centres undefined)	i	i	i	i	i
CC(C)c1ccc(CN2CCC(Oc3ccc(C(=O)N4CCCC4)cc3)CC2)cc1	i	i	i	i	i
O=C1CC(N(C(=O)c2ccco2)c2ccc(F)cc2)C(=O)N1c1ccc(F)cc1 (centres undefined)	19184	?	i	i	i
COc1ccc(/C=N/NC(=O)C2CCN(c3ncc(C(F)(F)F)cc3Cl)CC2)cc1	22271	?	i	i	i
c1ccc(-c2nc(NCc3cccnc3)c3ccccc3n2)cc1	i	i	i	i	i
Cc1oc2nc(SCC(=O)NCCCO)nc(N)c2c1C	22217	i	i	i	i
O=C(CN1CCN(Cc2ccccc2F)CC1)Nc1ccccc1Cl	i	i	i	i	i
CN(C)c1ccc(NC(=O)CC2NCCNC2=O)cc1 (centres undefined)	21583	?	i	i	i
Cc1cc(OCC(=O)NCc2ccccn2)c2c(C)cc(=O)oc2c1	i	i	i	i	i
CCC(Sc1nc2cc3c(cc2c(=O)n1Cc1ccco1)OCO3)C(=O)Nc1cccc(OC)c1 (centres undefined)	21154	i	i	i	i
COC(=O)Nc1nc(-c2ccccc2)c(C(=O)c2ccc(Cl)cc2)s1	i	i	i	i	52.3
CCOC(=O)c1ccc2c(c1)nc(-c1ccc(F)cc1)c1nccn12	i	i	i	i	i
SMILES	Autofluor counter	BoNT A protease	BoNT F protease	Anthrax LF inh2	MazF activator
CN(C)N=Nc1ccc(S(=O)(=O)N2CCSC2C(=O)O)cc1 (centres undefined)	25952	?	i	i	i
CCCCCNC(=O)CN(c1ccc2c(c1)OCO2)S(C)(=O)=O	20699	i	i	i	i
COc1ccc(Nc2nc3cc(C)ccc3cc2C#N)c(OC)c1	i	i	i	i	62
C=CCNc1nc(-c2ccc(OC)cc2OC)cs1	21095	?	i	i	i
CN1CCCN(C(=O)c2ccc(Br)cc2)CC1	i	i	i	i	i
NC(=O)CSc1nnc(Cn2c(=O)sc3ccccc32)n1-c1ccccc1	i	i	i	i	i
O=C(O)CCCC(=O)OCCc1cc2ccccc2c(=O)o1	i	i	i	i	i
CN(C)/C=N/c1ncc(C(=O)c2ccc3ccccc3c2)s1	23850	i	i	i	i
CCCCC[C@H](C)N1C[C@H](COCc2ccccc2)Oc2cc(N3CC[C@@H](N(C)C)C3)ccc2S1(=O)=O	i	i	i	i	nt
CCOC(=O)c1cnc(-n2cc(C)cn2)nc1Nc1ccccc1OCC	23982	i	i	i	i
CC1(C(=O)NCc2ccccc2Br)CCN1Cc1ccc2ccccc2c1 (centres undefined)	i	i	i	i	nt
O=C(NC1CCN(Cc2ccc(Cl)cc2)CC1)c1cn(-c2ccccc2)nc1-c1cccnc1	21980	i	i	i	i
CCOC(=O)c1c(NC(=O)Nc2ccc(C)cc2)sc2c1CCN(C)C2	i	i	i	i	50
O=C(Nc1ccc(Cl)cc1)c1ccc(-n2cncn2)c([N+](=O)[O-])c1	24392	i	i	i	i
CCOC(=O)N1CCC(NC(=O)C2CCN(c3ccc(N4CCOCC4)nn3)CC2)CC1	23805	i	i	i	i
O=C(COC(=O)c1cncc(Br)c1)NCC12CC3CC(CC(C3)C1)C2	i	i	i	i	i
COC(=O)Nc1ccc(S(=O)(=O)Nc2cccc3ccccc23)cc1	21995	?	i	i	i
Cc1ccc(N2CCN(S(=O)(=O)c3ccc(Cl)s3)CC2C)cc1 (centres undefined)	i	i	i	i	i
COc1ccc(N2C(=O)NC(=O)/C(=C/c3cccc(OC(=O)c4cccs4)c3)C2=O)cc1Cl	nt	nt	nt	nt	i
CCOC(=O)c1c(C)n(CCN2CCN(C)CC2)c2ccc(OC)cc12	20539	i	i	i	i
O=C(Nc1cc(Sc2ccccn2)cc([N+](=O)[O-])c1)c1cccc(Cl)c1	i	i	i	i	76.1
CCc1nc2ccc(C(=O)NCCCN(C)C)cn2c1N(CC)CCOC	i	i	i	i	nt
Cc1ccc(S(=O)(=O)N2CCN(CC(=O)Nc3ccccc3Cl)CC2)cc1	i	i	i	i	i
CCc1nc2c(OCc3cc(Cl)cc(Cl)c3)cccn2c1N(C)C(=O)CC(C)C	i	i	i	i	nt
Cc1ccccc1Cc1c(C)nc2c(C(=O)NCc3ccco3)cnn2c1C	17104	i	i	i	i
SMILES	Autofluor counter	BoNT A protease	BoNT F protease	Anthrax LF inh2	MazF activator
O=c1c(NCCc2ccccc2)c(-c2ccccc2)c1=O	i	i	i	i	i
CCOC(=O)N1CCN(S(=O)(=O)c2ccc(OC)c(OC)c2)CC1	25529	i	i	i	i
COc1ccc(NC(=O)C2CC(=O)NC3=C2C(=O)CC(C)(C)C3)cc1 (centres undefined)	23174	i	i	i	i
CCCCNc1ccccc1C(=O)OCC(=O)Nc1ccc(S(N)(=O)=O)cc1	17458	i	i	i	i
Cc1nn(-c2ccc(F)cc2F)c2c1-c1nc(N3CCCC3)ncc1CC2	23757	?	i	i	i
Cc1ccc(-n2c3c(c(=O)[nH]c2=O)C(C(F)(F)F)(C(F)(F)F)NC(=O)N3)cc1	16132	i	i	i	i
O=C(CCC(NC(=O)OCc1ccccc1)C(=O)OCC(=O)N1CCCCC1)OCC(=O)N1CCCCC1 (centres undefined)	21055	i	i	i	i
O=C(Nc1ccccn1)c1cc(-n2cnnc2)ccc1Cl	i	i	i	i	i
CCOc1cc2c(cc1OCC)CN(C(=O)c1cccc(S(=O)(=O)N3CCCC3)c1)CC2	i	i	i	i	i
Cc1nc2c(C(=O)N3CCCC3)cnn2c(C)c1Cc1c(F)cccc1Cl	23177	i	i	i	i

Screening results from PubChem.
